Several values for one entry are separate records, joined by “and”; a condition that tells them apart may be missing. Equal values may be shown once. Compounds without any hit were thinned out: in the full panel of roughly 83,000, 20% have a hit.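 The endpoint reported here, percent growth, reads 100 for growth as untreated, 0 for no net growth and -100 for all cells dead.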 Activity calls are given as the source filed them.
Test system: SW-620 colon
Experiment: NCI-60 one-dose screen, 48 h (100 = growth as untreated, 0 = no growth, -100 = all killed)
Settings: 10 µM
Procedure: Growth inhibition of the SW-620 human tumor cell line is measured as a screen for anti-cancer activity. Cells are grown in 96 well plates and exposed to the test compound for 48 hours. Compounds are tested at a single concentration, which is 10^-5 M for most compounds. The reported endpoint is percent growth (GI% or GIPRCNT), where numbers from 0 - 100% represent growth inhibition, and numbers from -100% - 0 represent cell death. For example, a value of 40 represents 60% growth inhibition. A value of 0 means no net growth occurred over the course of the experiment. A value of -40 indicates 40% of cells at the beginning of the experiment died by the end of the experiment. A value of -100 means all cells are dead at the end of the experiment.
NCI-60 Human Tumor Cell Lines Screen was performed using the standard one-dose NCI protocol, which is described in more detail at https://dtp.cancer.gov/discovery_development/nci-60/default.htm.
Compounds with GIPRCNT values below 10 were considered active. Activity score was based on GIPRCNT using the following formula: […]
Score is 0 for GIPRCNT values of 100 or above, 50 for GIPRCNT values of 0, and 100 for GIPRCNT values of -100.

Row | Structure (SMILES) | growth
1 | NC(=O)SCC(=O)NNc1ccccc1 | 87.5% (inactive)
2 | OC(CN1CCCC2CCCCC21)c1cc2ccccc2c2ccccc12 (stereo not given) | 27.1% (inactive)
3 | CCCCCCCCCCCC[N+](C)(C)Cc1ccccc1 | 45.2% (inactive)
4 | CN1CCN(CCCN2c3ccccc3Sc3ccc(C(F)(F)F)cc32)CC1 | 34.3% (inactive)
5 | CC(=O)Nc1cc(C)ccc1C | 96.4% (inactive)
6 | CCC(C)(C)c1cc(O)c(C(C)(C)CC)cc1O | 31.8% (inactive)
7 | CSC1SCC2C(=O)N(C)C(C(C)C)C(=O)OCC(NC(=O)c3cnc4ccccc4n3)C(=O)NC(C)C(=O)N(C)C1C(=O)N(C)C(C(C)C)C(=O)OCC(NC(=O)c1cnc3ccccc3n1)C(=O)NC(C)C(=O)N2C (stereo not given) | 1.31% (active)
8 | Nc1ccc2cc3ccc(N)cc3nc2c1 | 103% (inactive) and 10.5% (inactive)
9 | C[n+]1c2cc(N)ccc2cc2ccc(N)cc21 | 2.1% (active) [middle of 4 runs]
10 | O=C(O)COc1ccc(OCC(=O)O)cc1 | 15.1% (inactive)
11 | COc1c(O)cc2oc3cc(O)c(CC=C(C)C)c(O)c3c(=O)c2c1CC=C(C)C | 60.9% (inactive)
12 | O=C(/C=C/c1ccccn1)c1ccccc1 | -51.3% (active)
13 | CC[N+](CC)=c1ccc2nc3c(cc(N)c4ccccc43)oc-2c1 | -25.2% (active)
14 | CC(C)(C)CC(C)(C)c1ccc(OCCO)cc1 | 109% (inactive)
15 | O=c1ccn(C2CC(O)C(COC(c3ccccc3)(c3ccccc3)c3ccccc3)O2)c(=O)[nH]1 (stereo not given) | 99.4% (inactive)
16 | O=C(Nc1ccc(C(=O)O)c(O)c1)c1ccccc1 | 99% (inactive) and 113% (inactive)
17 | O=C1C=C(O)c2ccccc2C1=O.[Ag] | 106% (inactive)
18 | CCCCCCCCCCCCCCCCCCOCC(COP(=O)([O-])OCC[N+](C)(C)C)OC (stereo not given) | 70.1% (inactive)
19 | COc1ccc(CC(=O)c2ccc(O)cc2O)cc1 | 111% (inactive)
20 | OCC1OC(n2cnc3c(=S)nc[nH]c32)C(O)C1O (stereo not given) | 104% (inactive) and 76.6% (inactive)

Row | Structure (SMILES) | growth
21 | Cc1cc(NS(=O)(=O)c2ccc(N=Nc3cc(N=Nc4ccc(S(=O)(=O)Nc5cc(C)nc(C)n5)cc4)c4c(NC(=O)C(Cl)Cl)cccc4c3OC(=O)C(Cl)Cl)cc2)nc(C)n1 (tested in a mixture with another compound) | 122% (inactive) and 104% (inactive)
22 | N=S(c1ccccc1[N+](=O)[O-])c1ccccc1[N+](=O)[O-] | 17.9% (inactive)
23 | CCCCCCCCCCSC(=N)N | -5.44% (active)
24 | O=C(C(=Cc1ccccc1)C(=O)c1ccccc1)c1ccccc1 | 44.3% (inactive) and 84.4% (inactive)
25 | Nc1c2ccccc2nc2ccccc12 | 2.21% (active) and 14.3% (inactive) and 26.8% (inactive)
26 | CCN1/C(=C/C=C/C=C/c2sc3ccccc3[n+]2CC)Sc2ccccc21 | -31.1% (active)
27 | CN(C)C(=S)SC(=S)N(C)C | 102% (inactive) and 96% (inactive)
28 | CCCCCCCCCCCCSC(=NC)NC | -25.5% (active) and 32.3% (inactive)
29 | O=[N+]([O-])C1=C(c2ccccc2)SC=C(c2ccccc2)S1 | 62.5% (inactive)
30 | CCO/C=C1\SC(=S)N(c2cccc(O)c2)C1=O | 112% (inactive)
31 | CCCCCC(C)c1ccc(O)c(C)c1 (stereo not given) | 105% (inactive)
32 | O=C1NC(=O)c2cc([N+](=O)[O-])ccc21 | 103% (inactive)
33 | NNc1ccc2ccccc2c1 | 96.1% (inactive)
34 | NC1=C(Cl)C(=O)c2ccccc2C1=O | 86.8% (inactive)
35 | NNc1c2ccccc2nc2ccccc12 | 43.9% (inactive)
36 | O=C1C=CC(=CC=C2C=CN(CCCCCCCCCCCO)C=C2)C=C1 | 41.9% (inactive)
37 | Cc1cc(O)c(C(C)C)cc1Cl | 105% (inactive)
38 | Clc1ccc(/C=C/c2ccccn2)c(Cl)c1 | 86% (inactive)
39 | Oc1ccc(N=Nc2ccccn2)c(O)c1 | 32.9% (inactive)

Same assay, conditions: 100 µM

Row | Structure (SMILES) | growth
40 | O=c1ccn(C2CC(O)C(COC(c3ccccc3)(c3ccccc3)c3ccccc3)O2)c(=O)[nH]1 (stereo not given) | 62.2% (inactive)
